High-throughput results (PubChem)
Compounds with a hit are over-represented: about 0.88% of the library has one in this group of screens.
APE1 inh-1: qHTS Assay for Inhibitors of the Human Apurinic/apyrimidinic Endonuclease 1 (APE1); DNA repair nuclease/redox regulator APEX1 (Homo sapiens), P27695; recombinant APE1, TAMRA/BHQ-2 abasic DNA cleavage fluorescence; Potency, µM (series often up to 65.8 µM), without a hit: at the top dose activity change, negative = inhibition, most hits filed as inhibitors; 350,000 compounds, 0.35% hits; AID 2517, 2012;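 further: plate controls were vehicle for no effect and reference inhibitor for full effect; nearly all actives have a fitted effect of over 55% in size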
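Step 1: APE1 (0.75 nM) with compound, 15 min RT. Step 2: add 50 nM fluorophore/quencher THF duplex. Step 3: three fluorescence reads 60 s apart (525/598 nm); read 3 minus read 1 = reaction progress.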
ERG-DNA inh: qHTS for Small Molecule Inhibitors of the ERG Ets/DNA interaction | 370,000 compounds, 0.028% hits | AID 624246, 2012 | Potency, µM (titrated, usually from 76.9 µM), without a hit: at the top dose FP activity, negative = inhibition, usual class: inhibitors | fluorescence polarization, His-ERG Ets domain / labelled DNA | Transcriptional regulator ERG (Homo sapiens), P11308; active means well fitted inhibition curve with a large enough effect in the polarisation, with a control signal flat; inconclusive means small, poorly fitted or top-dose-only effect, or effect the other way, or a change in a side signal; inactive means no such curve, though single readings can be large or run the other way; the % refers to the polarisation;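 further: polarization taken with two DNA probes labelled with fluorescein and Texas red; % of control where 0% means no effect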
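His-tagged ERG Ets domain (1 uM in the protein solution; 300mM KCl, 50mM Tris-HCl, 1mM EDTA, 1mM DTT, pH 7.5) received compound, then a probe mix of 5 nM fluorescein-DNA and 100nM Texas-615-DNA. Fluorescence polarization was read for both dyes.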
BLM helicase inh: qHTS Assay for Inhibitors of Bloom's syndrome helicase (BLM); RecQ-like DNA helicase BLM (Homo sapiens), P54132; recombinant BLM DNA unwinding, fluorescence dequenching; Potency, µM (top dose mostly 56.1 µM), for the others: at the top dose activity change, negative = inhibition, usual class: inhibitors; 350,000 compounds, 0.2% hits; AID 2528, 2010;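 further: plate controls were vehicle for no effect and no enzyme for full effect; nearly all actives have a fitted effect of over 35% in size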
RECQ1 helicase: qHTS Assay for Inhibitors of RecQ-Like Dna Helicase 1 (RECQ1); ATP-dependent DNA helicase Q1 (Homo sapiens), P46063; RECQ1 DNA unwinding, red fluorescence kinetic read; Potency, µM (doses to about 57.3 µM), for the others: top-dose activity, negative = inhibition, most hits filed as inhibitors; 240,000 compounds, 0.54% hits;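 further: plate controls were vehicle for no effect and no enzyme for full effect; nearly all actives have a fitted effect of over 30% in size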
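RECQ1T1 50 nM; forked duplex (20 bp + 30-nt ss tails) 200 nM, ATP 2 mM final; pH 8.0, 2 mM MgCl2, 2.5 ug/ml poly(dI-dC); 15 min compound preincubation; discontinuous kinetic read over 2 h at RT.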
KAT2A inh: qHTS Assay for Inhibitors of GCN5L2; Histone acetyltransferase KAT2A (Homo sapiens), Q92830; GCN5L2 HAT assay, ThioGlo1 CoA-SH fluorescence; Potency, µM (top dose mostly 58.9 µM), for inactives: at the highest dose activity change, negative = inhibition, usual class: inhibitors; 390,000 compounds, 0.21% hits; further: on the % scale 0 is the no-effect control and ±100 the full control effect
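Fluorescence readout, Ex340nm/Em540nm: ThioGlo1 (50uM final) reacts with free CoA thiol released as 20nM GCN5L2 acetylates H3(1-25) peptide (75uM) using acetyl-CoA (70uM). Compound and enzyme sat 15 min beforehand; 20 min room-temperature reaction.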
WRN helicase inh: qHTS for Inhibitors of WRN Helicase. Bifunctional 3'-5' exonuclease/ATP-dependent helicase WRN (Homo sapiens), Q14191. WRN helicase unwinding, fluorescent forked duplex, kinetic. Potency, µM (doses to about 114 µM), for the others: at the highest dose activity change, negative = inhibition, most hits filed as inhibitors. 360,000 compounds, 0.46% hits. AID 651768, 2012; further: on the % scale 0 is the no-effect control and ±100 the full control effect; nearly all actives have a fitted effect of over 55% in size
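Fluorescence dequenching readout, ex 525 nm/em 598 nm, kinetic mode: forked duplex DNA (100 nM final) with adjacent fluorophore and quencher unwound by WRN (20 nM final) with 2 mM ATP. Compound preincubation 15 min, room temperature.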
DNA dye displace: Counterscreen for APE1 Inhibitors: Fluorescent Dye Displacement Assay | DNA fluorescent dye displacement counterscreen, fluorescence | 480 compounds, 7% hits | Potency, µM (series often up to 28.5 µM), inactives show at the top dose activity change, negative = inhibition, actives largely listed as inhibitors | shares compounds with APE1 inh-1;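 further: loss of thiazole orange fluorescence as the dye is displaced from duplex DNA; 0% = ThO with dsDNA and no compound and -100% = ThO without dsDNA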
Endo IV inh: Counterscreen for APE1 Inhibitors: qHTS Assay for Inhibitors of Endonuclease IV; AID 2565, 2010; 560 compounds, 4% hits; shares compounds with APE1 inh-1; Potency, µM (top dose mostly 27.1 µM), without a hit: at the top dose activity change, negative = inhibition, usual class: inhibitors; E. coli Endo IV, fluorogenic AP-site DNA cleavage;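 further: plate controls were uninhibited enzyme wells for no effect and no enzyme buffer wells for full effect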
APE1 inh-2: Confirmation qHTS Assay for Inhibitors of the Human Apurinic/apyrimidinic Endonuclease 1 (APE1); shares compounds with APE1 inh-1; purified APE1, fluorogenic abasic-site DNA cleavage; Potency, µM (top dose mostly 57.1 µM), for the others: at the top dose activity change, negative = inhibition, most hits filed as inhibitors; 750 compounds, 44% hits; AID 2572, 2010; further: on the % scale 0 is the no-effect control and ±100 the full control effect; nearly all actives have a fitted effect of over 30% in size
APE1 FP: qHTS FP-Based Assay for Inhibitors of the Human Apurinic/apyrimidinic Endonuclease 1 (APE1). shares compounds with APE1 inh-1. 480 compounds, 7% hits. Potency, µM (top dose mostly 28.5 µM), without a hit: at the top dose activity, negative = inhibition, usual class: inhibitors. APE1 binding to TAMRA-labelled double-stranded DNA, fluorescence polarization displacement; further: on the % scale 0 is the no-effect control and ±100 the full control effect
Starred values were filed as active, the others as inactive; i = inactive; ? = inconclusive; · = no result shown; ! = not active in a repeat; [ ] = dose if it differs, or a comment. Unless noted, the call rests on the fitted dose curve; in most records, active means well fitted curve in the direction sought with a large enough effect; inconclusive means small, poorly fitted or top-dose-only effect, or another doubt; inactive means no such curve, though single readings can be large; an effect the other way counts as inactive or inconclusive. Potency means the concentration at half of the fitted maximal effect.

SMILES | APE1 inh-1 | ERG-DNA inh | BLM helicase inh | RECQ1 helicase | KAT2A inh | WRN helicase inh | DNA dye displace | Endo IV inh | APE1 inh-2 | APE1 FP
CCOC(=O)CNC(=O)CSc1nnc(-c2ccco2)n1Cc1ccco1 | 32µM* | -15% | 3% | -14% | 1% | 0% | ? | 2% | -10%[24.4 µM] | -93%
O=C(CC1SC(=O)N(c2ccccc2)C1=O)Nc1ccc(Br)cc1 (centres undefined) | 5% | 5% | -11% | i | -16% | ? | · | · | · | ·
O=C(Nc1ccc([N+](=O)[O-])cc1Cl)c1cc(Cl)ccc1O | -24% | 2% | 3% | -5% | -18% | -7% | · | · | · | ·
CC(C)(O)CCCC(C)(O)c1ccc(C(=O)O)cc1O (centres undefined) | ? | -6% | 0% | i | -16% | -7%[11.6 µM] | -1% | 10% | 11µM* | -2%
COc1ccc(NC(=O)CN2C(=O)/C(=C3\SC(=S)N(CCC(=O)O)C3=O)c3ccccc32)cc1 | 34% | 67% | -3% | · | -9% | -2% | · | · | · | ·
CCN(CC)C1CC(=O)N(c2cccc(C)c2)C1=O (centres undefined) | -4% | · | -1% | -4% | 12% | · | · | · | · | ·
CCc1oc(C(=O)O)cc1CN(CC)CC | 6% | -4% | -3% | 1% | · | -8% | · | · | · | ·
CN1CCN(c2ncc3ncc(=O)n(C4CC4)c3n2)CC1 | 31% | · | 4% | 11% | ? | · | · | · | · | ·
CC(=O)N1CCC(C(=O)Nc2ccccc2)(N(Cc2ccccc2)C(=O)c2cccnc2)CC1 | ? | -4% | -2% | i | -2% | 14% | -12% | -4% | -5%[24.4 µM] | ?
O=c1cc(CCl)nc2sc3ccccc3n12 | ? | 15% | -11% | -16% | -12% | -5%[11.6 µM] | · | · | ? | ·
COc1cc(CC2COC(c3ccc(O)c(OC)c3)C2COC(C)=O)ccc1O (centres undefined) | 4µM* | 3% | 25µM* | 25µM* | -16% | 50µM* | 1% | 3% | 10µM* | -9%
O=C(O)C1Cc2ccccc2CN1C(=O)COc1ccc(Br)cc1 (centres undefined) | -12% | 2% | -6% | -3% | -14% | -19% | · | · | -15% | ·
C/C=C1\[C@H]2C=C(C)C[C@]1(N)c1ccc(=O)[nH]c1C2 | 2% | · | · | · | · | · | · | · | · | ·
Cc1ccccc1N=C1NC(=O)/C(=C/c2cccn2-c2cccc(C(=O)O)c2)S1 | 18µM* | 7% | -5% | -19% | -2% | ? | -4% | 14% | 11µM* | ?
Cc1ccc([C@@H]2CC(=O)[C@@H]3CN(S(=O)(=O)c4ccc(C)cc4)[C@H](c4ccccc4)C[C@@H]3N2S(=O)(=O)c2ccc(Cl)cc2)cc1 | · | · | · | · | · | 0% | · | · | · | ·
O=[N+]([O-])c1ccc(Cl)c2c1C1C=CCC1C(c1ccccn1)N2 (centres undefined) | -11% | -12% | -28% | -17% | -10% | ? | · | · | · | ·
CC[C@H](C)[C@H](NC(=O)[C@@H]1CCCN1C(=O)[C@H](C)NC(=O)[C@H](CC(N)=O)NC(=O)[C@@H]1CCCN1C(=O)[C@@H]1CCCN1C(=O)[C@H](CCCN=C(N)N)NC(=O)[C@H](Cc1ccc(O)cc1)NC(=O)[C@H](C)NC(=O)[C@@H]1CCCN1C(=O)[C@@H]1CCCN1C(=O)[C@@H](N)[C@@H](C)O)C(=O)N[C@@H](CC(C)C)C(=O)O | -2% | · | 1% | -17% | -14% | · | · | · | · | ·
Cc1nc(N=Nc2cc(S(=O)(=O)O)c3cc([N+](=O)[O-])cc(S(=O)(=O)O)c3c2)c(COP(=O)(O)O)c(C=O)c1O | 2.5µM* | · | 72% | ? | ? | · | · | 25µM* | 1.1µM* | ·
C=C(C)C(=O)Nc1cccc(C2=NOC3(C2)C[C@H](C(N)=O)N(C(=O)COc2ccc(Cl)cc2)C3)c1 (some centres undefined) | ? | -7% | -15% | 18µM* | -15% | ? | · | · | ? | ·
O=C1C=CC(=O)N1c1ccc(Nc2ccccc2)cc1 | · | -5% | · | · | · | ? | · | · | · | ·
CCCCCCC(=O)N(O)C1CC(=O)N(c2ccc(C)cc2)C1=O (centres undefined) | 4% | 8% | -2% | i | 3% | -4% | · | · | · | ·
CCOC(=O)C1=C(c2ccccc2)N=c2s/c(=C\c3ccco3)c(=O)n2C1c1cccs1 (centres undefined) | -4% | · | ? | ? | ? | ? | · | · | · | ·
CCCCCCOc1ccc(C(=N)N(CCCC)CCCC)c2ccccc12 | · | · | 3% | · | -7% | · | · | · | · | ·
c1cncc(-c2nc(-c3ccco3)cs2)c1 | 25µM* | -10% | -21% | -15% | -6% | -34% | -10% | 0% | -10%[24.4 µM] | ?
O=C(COc1ccccc1)NCCc1csc(-c2ccc(Cl)cc2)n1 | · | 1% | -3% | · | -1% | · | · | · | · | ·
Cc1ccc(NC(=O)CSc2nc(N)cc(=O)[nH]2)cc1Cl | 35µM* | -4% | -4% | -28% | -4% | 2% | ? | 0% | -5%[24.4 µM] | -4%
O=C(NCc1cccc(Cl)c1)c1c2c(nc3ccccc13)C(=O)N(C1CCCCC1)C2 | · | 5% | -2% | · | -4% | · | · | · | · | ·
Cc1cc(=O)c2c(C)ccc(C)c2[nH]1 | -3% | -10% | -3% | i | 0% | 0% | · | · | · | ·
